Shown are actives, neighbours in structure and some others; about 7.5% of the full set was active somewhere.
Rab9 prom act – Rab9 promoter activation; Huh7 Rab9 promoter-luciferase reporter, luminescence, 24 h; Potency, µM (titrated, usually from 9.22 µM), for the others: at the highest dose activation, negative = inhibition, usual class: activators; actives 2.8% (n = 320,000); AID 485297; also: % of control where 0% means no effect; nearly all actives have a fitted effect of over 60% in size
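Promoter activation is measured as luciferase luminescence in Huh7 cells stably transfected with a Rab9 promoter–luciferase construct, following 24 h compound exposure at 37 °C and 10 min reagent incubation at ambient temperature.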
KinaseGlo FLuc – blocks Kinase-Glo luciferase, a counter-screen artifact. Q27757. Kinase-Glo luciferase, ATP luminescence, 8 min. Potency, µM (doses to about 38.3 µM), without a hit: at the top dose activity change, negative = inhibition, most hits filed as inhibitors. actives 0.28% (n = 200,000). AID 1379; also: % is scaled to controls: 0 for no effect and ±100 for the full control effect; nearly all actives have a fitted effect of over 60% in size
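Light output from Kinase-Glo luciferase with luciferin and 10 uM ATP in 50 mM imidazole pH 7.2, KCl, MgCl2, Tween 20, BSA; compound pin-delivered, 8-min ambient incubation, then luminescence read.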
SMN2 splice up – increases expression of the SMN2 splice variant. HEK293 SMN2-luciferase splicing reporter, luminescence, 30-36 h. Potency, µM (top dose mostly 46.1 µM), inactives show top-dose activity change, positive = activation, actives largely listed as activators. actives 2.8% (n = 210,000). AID 1458; also: % of control where 0% means no effect; nearly all actives have a fitted effect of over 55% in size
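qHTS luciferase splicing reporter: luminescence rises when SMN2 exon 7 is included in transfected HEK293 cells. Compound exposure lasted 30-36 h at 37C, with 4.5 mM final sodium butyrate as control, followed by a ONE-Glo read.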
NPC1 prom act – activators of NPC1 promoter | Huh7 NPC1 promoter luciferase reporter, 24 h | Potency, µM (doses to about 9.22 µM), for inactives: top-dose activation, hits mostly activators | actives 2.4% (n = 320,000) | AID 485313; also: % of control where 0% means no effect; nearly all actives have a fitted effect of over 60% in size
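Luminescence from an NPC1 promoter-driven luciferase reporter in stably transfected Huh7 cells was measured after 24 h compound treatment at 37 °C, followed by 10 min ambient incubation with luciferase detection reagent.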
FLuc counter – firefly luciferase modulation, counter-screen for miR-21 project | purified FLuc, Km substrates, luminescence inhibition | Potency, µM (doses to about 57.5 µM), inactives show at the highest dose activity change, negative = inhibition, usual class: inhibitors | actives 6.9% (n = 360,000) | AID 588342;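 also: plate controls were vehicle for no effect and reference inhibitor for full effect; nearly all actives have a fitted effect of over 55% in size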
Target sequence (P08659 whole entry, looked up): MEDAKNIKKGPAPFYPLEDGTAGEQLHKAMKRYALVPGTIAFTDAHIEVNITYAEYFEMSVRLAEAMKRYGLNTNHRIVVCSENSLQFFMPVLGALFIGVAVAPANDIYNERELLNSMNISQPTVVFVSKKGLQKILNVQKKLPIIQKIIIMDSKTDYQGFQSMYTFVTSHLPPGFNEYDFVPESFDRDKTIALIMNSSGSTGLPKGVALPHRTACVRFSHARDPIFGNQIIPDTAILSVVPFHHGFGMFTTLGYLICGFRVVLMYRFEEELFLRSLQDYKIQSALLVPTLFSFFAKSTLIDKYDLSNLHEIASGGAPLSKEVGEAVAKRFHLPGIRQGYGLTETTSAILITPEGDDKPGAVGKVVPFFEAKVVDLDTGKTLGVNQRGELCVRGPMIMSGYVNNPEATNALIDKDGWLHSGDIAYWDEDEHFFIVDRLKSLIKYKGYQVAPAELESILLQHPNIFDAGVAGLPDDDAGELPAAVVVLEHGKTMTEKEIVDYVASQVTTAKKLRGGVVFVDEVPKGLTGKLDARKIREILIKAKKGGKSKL
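Biochemical qHTS of compounds, final roughly 60 µM downward over six points, against 10 nM purified firefly luciferase using Km concentrations of substrates (10 uM D-luciferin, 10 uM ATP) in Tris acetate pH 7.5 buffer; luminescence output.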
ELG1 genotox – genotoxicity induction in ELG1-luciferase HEK293T cells; HEK293T ELG1-luciferase reporter, luminescence, 16 h; Potency, µM (doses to about 46 µM), inactives show at the highest dose activity change, positive = activation, actives largely listed as activators; actives 1.3% (n = 330,000); also: % of control where 0% means no effect; nearly all actives have a fitted effect of over 60% in size
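Genotoxicity was scored as increased ELG1-luciferase reporter signal, measured by ONE-Glo luminescence (30 min, room temperature). Compound or vehicle exposure of the HEK293T reporter cells lasted 16 hr at 37°C.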
The depositor's hits bear a star; ? = inconclusive; . = not tested or not shown; [ ] = remark or other dose. Calls follow the shape of the dose curve; as a rule, active = well fitted curve in the direction sought with a large enough effect; inconclusive = small, poorly fitted or top-dose-only effect, or another doubt; inactive = no such curve, though single readings can be large; an effect the other way counts as inactive or inconclusive. Potency is read from the fitted curve at half-maximal effect.

SMILES	Rab9 prom act	KinaseGlo FLuc	SMN2 splice up	NPC1 prom act	FLuc counter	ELG1 genotox
COc1ccc(Cc2nnc(SC(C)C(=O)Nc3ccc(F)cc3Cl)o2)cc1 (stereo unspecified)	-1%	.	.	-1%	-1%	2%
Cc1ccccc1NC(=O)Cn1c(=O)n(Cc2ccco2)c(=O)c2cccnc21	.	.	1%	.	-9%	.
CN(C)c1cccc(C(=O)Nc2ccc(N3CCOCC3)cc2)c1	?	-10%	?	22%	21µM*	?
CCOc1ccc(/C=C2/SC(=S)N(CCC(=O)Nc3ccc(C(=O)O)cc3)C2=O)cc1	0%	.	.	1%	1.2µM*	?
C=CCn1c(SCC(=O)Nc2ccc(N3CCOCC3)cc2)nc2ccccc2c1=O	2%	.	.	-3%	-2%	-5%
O=C(COC(=O)CNC(=O)c1sc2ccccc2c1Cl)NC1CCS(=O)(=O)C1 (stereo unspecified)	2%	.	.	-1%	17µM*	-2%
O=C1CC(c2nc3ccccc3n2CCCCOc2ccccc2)CN1c1ccccc1Cl (stereo unspecified)	.	.	-52%	.	0%	.
CCOc1ccc(/C=C2\SC(=S)N(CCC(=O)Nc3ccccc3C(=O)O)C2=O)cc1	?	.	.	2%	15µM*	6%
CC(Sc1nnc2ccc3ccccc3n12)C(=O)Nc1ccc(Cl)cc1 (stereo unspecified)	.	.	.	.	1%	.
CC1CCN(C(=O)Cn2cc(SCC(=O)NCc3ccc(F)cc3)c3ccccc32)CC1	.	.	.	.	-11%	.
N/C(Cc1ccc(Cl)c(Cl)c1)=N\OC(=O)c1cccs1	0%	0%	9%	-3%	-12%	0%
CC(C)c1ccc(/C=C/C(=O)CCC(=O)O)cc1	0.79µM*	-1%	1.4µM*	0.28µM*	0.24µM*	?
Cc1ccc(C(=O)Nc2sc3c(c2C(=O)O)CCCCC3)o1	3.5µM*	7.9µM*	13µM*	3.5µM*	2.7µM*	2%
Cc1ccc(-c2nnc(Nc3ccc(Cl)cc3)c3ccccc23)cc1S(=O)(=O)N1CCOCC1	.	.	10%	.	-9%	.
CN1CCc2c(n(CC(O)CN3CCN(CCO)CC3)c3ccccc23)C1=O (stereo unspecified)	3%	-3%	-12%	-3%	1%	-13%
Cc1ccc(OCC(=O)Nc2ccc(N3CCCC3)cc2)cc1C	8%	-5%	2%	2%	-5%	4%
NC(=O)c1ccsc1NC(=O)C1CCCCC1	-7%	-2%	-16%	7%	-21%	15%
CC(=O)N1N=C(c2ccc(C)cc2)CC1c1cn(-c2ccccc2)nc1-c1cccs1 (stereo unspecified)	.	.	2%	.	-4%	.
COc1cccc(OCCSc2nc(N)cc(N)n2)c1	?	-5%	-63%	?	24µM*	?
COc1ccccc1NC(=O)CCC(=O)OCc1ccc(Cl)cc1	-1%	1%	13%	1%	-10%	-1%
Cc1cc(-c2ccccc2)nc(N/N=C/c2ccc([N+](=O)[O-])cc2)n1	1%	-2%	1%[1.84 µM]	-3%	-26%	-8%
O=C(/C=C/Nc1ccc(Br)cn1)c1cccc(OC(F)F)c1	2.2µM*	.	.	2.8µM*	2.7µM*	?
Cc1ccc(-c2csc(NC(=O)c3cccc(N4C(=O)CCC4=O)c3)n2)o1	-4%	-2%	-29%	0%	9.5µM*	-1%
O=C1N/C(=N\N=C\c2cccnc2)SC1Cc1ccc(SC(F)F)cc1 (stereo unspecified)	-12%	-2%	-66%	-10%	11µM*	15%
COc1cccc(C(=O)O/N=C(\N)c2ccc([N+](=O)[O-])cc2)c1OC	10%[1.84 µM]	-4%	?	?	11µM*	?
SMILES	Rab9 prom act	KinaseGlo FLuc	SMN2 splice up	NPC1 prom act	FLuc counter	ELG1 genotox
COc1ccc(N(CC(=O)NCc2ccccc2Cl)S(=O)(=O)c2c(C)[nH]c(=O)[nH]c2=O)cc1	.	.	4%	.	-19%	.
CCOc1ccc(C(=O)Nc2cccc(-c3nc4cccnc4s3)c2C)cc1OCC	.	.	.	.	2%	.
COc1ccc(NC(=O)C=C(C)C)cc1Cl	.	?	11µM*	.	12µM*	.
CCCN(CCC)c1nn2c(=O)c(C(=O)NCc3cc(Br)ccc3OC)cnc2s1	.	.	.	.	-15%	.
CCc1cccc(NS(=O)(=O)c2c(C)[nH]c(=O)[nH]c2=O)c1	9%	.	.	1%	0%	1%
Cc1cc(C(=O)CSc2nnnn2-c2ccccc2)c(C)n1CC1CCCO1 (stereo unspecified)	1.6µM*	-3%	13µM*	2.5µM*	2.7µM*	?
CCSCCOC(=O)C1=C(C)N(C)C(=O)NC1c1ccc2c(c1)OCO2 (stereo unspecified)	-1%	.	.	-2%	-1%	-2%
COc1cc(-c2nc3ccccc3s2)ccc1O	?	-13%	?	6%	8.5µM*	?
Cc1ccc(OCc2nc(-c3cccs3)no2)c([N+](=O)[O-])c1	0.25µM*	-9%	2.8µM*	0.4µM*	0.76µM*	?
CC(C)(C)NC(=O)N1CCN(c2nc(-c3ccccc3)ns2)CC1	3.5µM*	.	.	?	-55%	14%
CCOC(=O)C(CC)n1nnc2sc(-c3ccccc3)cc2c1=O (stereo unspecified)	.	.	-8%	.	21µM*	.
COc1ccc(-c2csc(Nc3ccc(C)cn3)n2)cc1OC	?	5%	-19%	4%	17µM*	-1%
CCOc1cc(CNC(=O)c2ccc3c(c2)NC(=O)C2CCCCN32)cc(OCC)c1OCC (stereo unspecified)	.	.	.	.	0%	.
COc1cccc(CNC(=O)Cn2nc(N3CCN(c4ccccc4OC)CC3)ccc2=O)c1	.	.	.	.	-3%	.
COc1ccc(/C=N/N2C(=O)CSC2=S)cc1	.	1%	15%	.	?	.
O=C(Nc1ccccc1C(=O)N/N=C/c1ccncc1)c1ccccc1	?	1.8µM*	.	?	1.9µM*	-14%
COc1ccc(-c2nc(SCC(=O)Nc3ccc4c(c3)OCCO4)c(-c3ccccc3)[nH]2)cc1	.	.	-22%	.	6µM*	.
COc1ccccc1NC(=O)COC(=O)C1CC2C=CC1C2 (stereo unspecified)	1%	-4%	8%	0%	24µM*	5%
Cn1ccc(NC(=O)c2ccc(Cl)cc2Cl)n1	2.5µM*	.	.	4µM*	11µM*	?
CC(=O)c1cccc(Nc2nc(-c3cccc([N+](=O)[O-])c3)cs2)c1	21%	5%	11µM*	5%	-4%	1.5µM*
Cc1ccc(CNc2ccc(N3CCOCC3)cc2)s1	3.5µM*	-11%	18µM*	2.5µM*	0.95µM*	4.1µM*
Cc1ccc(-c2cc3c(N4CCN(c5cc(C)ccc5C)CC4)nccn3n2)cc1	.	.	3%	.	-10%	.
COc1ccccc1/C=N/NC(=O)c1csc(C)c1C	28%	-9%	23%	14%	3.4µM*	12%
CCn1cc(C(=O)NCc2ccc(C)cc2)c(=O)c2cc(S(=O)(=O)N3CCCCCC3)ccc21	.	.	.	.	-13%	.
O=[N+]([O-])c1ccccc1/C=C/C=N/N1CCCCC1	2.2µM*	-3%	16µM*	?	11µM*	4.6µM*
Clc1ccc(OCc2nc3ccccc3n2Cc2ccccc2)c(Cl)c1	.	.	4%	.	6µM*	.
